# Laboratory results taken from PubChem BioAssay AID624325 (Sanford-Burnham Center for Chemical Genomics, 2012).
# In all, about 2,300 compounds went through this assay and about 1,000 (43%) were called active. So high a share suggests a set chosen from earlier hits. Only a sample is shown. A number with no mark means an inactive call.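 How the source made its calls: active means compounds inhibiting the enzyme by at least 50% at 15 µM in any one of the replicates; inactive means the rest.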
# Biological target: Fatty acid synthase (Homo sapiens) (UniProt P49327)
# Sequence (P49327 whole entry, looked up): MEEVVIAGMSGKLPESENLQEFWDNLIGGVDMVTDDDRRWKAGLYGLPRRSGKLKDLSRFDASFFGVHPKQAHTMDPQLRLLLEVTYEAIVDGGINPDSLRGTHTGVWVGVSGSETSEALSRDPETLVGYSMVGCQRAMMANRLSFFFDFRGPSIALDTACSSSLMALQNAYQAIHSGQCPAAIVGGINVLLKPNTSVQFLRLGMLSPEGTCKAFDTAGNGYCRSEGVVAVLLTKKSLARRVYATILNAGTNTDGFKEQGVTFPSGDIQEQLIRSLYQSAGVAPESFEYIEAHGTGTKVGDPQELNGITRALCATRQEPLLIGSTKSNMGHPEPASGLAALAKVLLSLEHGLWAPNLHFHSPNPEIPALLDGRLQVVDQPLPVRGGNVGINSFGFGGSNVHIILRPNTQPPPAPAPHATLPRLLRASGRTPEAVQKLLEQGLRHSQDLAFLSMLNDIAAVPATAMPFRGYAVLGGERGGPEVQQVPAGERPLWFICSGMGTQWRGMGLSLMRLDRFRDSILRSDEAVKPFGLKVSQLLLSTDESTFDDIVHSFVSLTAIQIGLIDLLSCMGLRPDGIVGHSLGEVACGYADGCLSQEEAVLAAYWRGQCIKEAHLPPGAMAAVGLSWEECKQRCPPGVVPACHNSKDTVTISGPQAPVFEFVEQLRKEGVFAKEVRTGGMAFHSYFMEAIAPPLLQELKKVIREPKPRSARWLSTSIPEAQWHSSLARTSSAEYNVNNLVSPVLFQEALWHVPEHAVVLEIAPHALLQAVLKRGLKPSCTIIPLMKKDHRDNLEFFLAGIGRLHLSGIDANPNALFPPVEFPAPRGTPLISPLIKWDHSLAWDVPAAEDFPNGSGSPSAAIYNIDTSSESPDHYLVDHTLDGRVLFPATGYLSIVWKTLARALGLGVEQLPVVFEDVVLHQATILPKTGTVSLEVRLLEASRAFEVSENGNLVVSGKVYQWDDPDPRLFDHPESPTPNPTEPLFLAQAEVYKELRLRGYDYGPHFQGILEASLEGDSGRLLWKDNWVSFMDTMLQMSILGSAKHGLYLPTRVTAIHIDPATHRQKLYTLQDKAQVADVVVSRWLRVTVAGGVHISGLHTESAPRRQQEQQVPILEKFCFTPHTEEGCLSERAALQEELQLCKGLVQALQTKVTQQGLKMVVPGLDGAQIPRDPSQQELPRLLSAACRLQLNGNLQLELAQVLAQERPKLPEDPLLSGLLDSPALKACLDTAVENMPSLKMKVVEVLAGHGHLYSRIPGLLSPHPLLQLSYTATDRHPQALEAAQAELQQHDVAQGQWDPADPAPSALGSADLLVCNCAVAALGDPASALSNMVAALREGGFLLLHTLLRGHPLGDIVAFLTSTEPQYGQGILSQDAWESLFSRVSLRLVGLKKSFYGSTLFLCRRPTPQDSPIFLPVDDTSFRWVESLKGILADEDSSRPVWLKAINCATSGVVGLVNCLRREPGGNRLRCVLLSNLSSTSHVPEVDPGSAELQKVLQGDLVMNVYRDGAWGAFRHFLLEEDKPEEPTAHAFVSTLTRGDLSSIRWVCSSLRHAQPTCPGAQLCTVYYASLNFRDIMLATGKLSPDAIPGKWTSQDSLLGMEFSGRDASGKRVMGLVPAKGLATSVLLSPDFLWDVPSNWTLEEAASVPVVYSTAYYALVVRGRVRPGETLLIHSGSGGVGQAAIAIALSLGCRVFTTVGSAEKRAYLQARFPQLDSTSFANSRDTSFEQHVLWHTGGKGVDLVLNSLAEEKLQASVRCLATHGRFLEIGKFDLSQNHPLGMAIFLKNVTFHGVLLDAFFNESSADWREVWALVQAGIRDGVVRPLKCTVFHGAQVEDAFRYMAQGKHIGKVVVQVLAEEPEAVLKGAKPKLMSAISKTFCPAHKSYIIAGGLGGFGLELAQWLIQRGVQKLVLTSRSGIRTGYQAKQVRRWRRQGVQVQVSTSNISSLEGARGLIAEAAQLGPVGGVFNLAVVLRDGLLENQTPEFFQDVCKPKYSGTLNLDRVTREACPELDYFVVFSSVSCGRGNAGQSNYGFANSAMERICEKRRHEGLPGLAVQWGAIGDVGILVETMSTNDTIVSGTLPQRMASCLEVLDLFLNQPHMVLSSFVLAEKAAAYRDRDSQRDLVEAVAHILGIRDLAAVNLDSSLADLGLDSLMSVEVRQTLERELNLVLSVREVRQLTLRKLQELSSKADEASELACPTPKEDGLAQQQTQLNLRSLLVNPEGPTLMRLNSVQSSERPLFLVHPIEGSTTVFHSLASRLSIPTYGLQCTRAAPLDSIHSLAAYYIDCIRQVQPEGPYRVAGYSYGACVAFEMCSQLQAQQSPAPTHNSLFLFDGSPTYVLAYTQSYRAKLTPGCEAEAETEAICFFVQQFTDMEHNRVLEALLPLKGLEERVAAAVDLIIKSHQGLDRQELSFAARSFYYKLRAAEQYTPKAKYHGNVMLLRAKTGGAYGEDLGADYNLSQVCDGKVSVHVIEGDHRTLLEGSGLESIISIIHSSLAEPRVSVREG
# Test: inhibition of human FAS-TE enzyme activity – biochemical, fluorescence intensity, single concentration, confirmation (AID 624325);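 further: 0% = enzyme with DMSO only and 100% = wells lacking enzyme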
# Details: recombinant FAS-TE, OMFH fluorogenic substrate, at 15 µM, active compounds read high
row,SMILES,inhibition
1,COc1ccc(-n2nnnc2C(c2cccc3ccccc23)N2CCC(n3c(=O)[nH]c4ccccc43)CC2)cc1 (stereo not drawn),34.4%
2,CCOC(=O)[C@]12Cc3ccccc3[C@H]1N(C1CCCCC1)C(=O)c1cc(OC)ccc12,53% (active)
3,COc1cccc(C(c2nnnn2-c2ccc3c(c2)OCCO3)N2CCC3(CC2)C(=O)NCN3c2ccccc2)c1OC (stereo not drawn),8.72%
